From PubChem BioAssay
Pf Dd2 growth = Plasmodium falciparum Dd2 growth inhibition; Potency, µM (top dose mostly 28.9 µM), usual class: inhibitors; P. falciparum Dd2 growth, SYBR Green, 72 h; 120,000 compounds, 4.3% hits; active = well fitted inhibition curve with a large enough effect; note: nearly all actives have a fitted effect of over 65% in size
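Infected erythrocytes (Dd2, 0.3% parasitemia, 2.5% hematocrit final) are added to compound in RPMI-1640/Albumax II medium, grown 72 h at 37C in low oxygen, then lysed with saponin/Triton-X containing SYBR Green and read by fluorescence.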
A number is an active result; . = inactive; [ ] = another dose, or the depositor's remark. Shown is part of a subset that was picked to be rich in hits.

SMILES	Pf Dd2 growth
Cn1nc2n(c1=O)CCN(S(=O)(=O)c1ccc3c(c1)OCCO3)CC2	.
CCOCCNc1ncnc2c1CN(C1CCCNC1)C(=O)CN2C (configuration not stated)	.
Cc1ccc(C)c(C(=O)N2CCC(c3nc4c(nnn4Cc4ccccc4)c(=O)[nH]3)CC2)c1	11µM
COc1ccc(NCc2cc3cc4c(cc3n(CC(=O)Nc3ccc(C)cc3)c2=O)OCO4)cc1	.
Cc1ccc(CN2C(=O)NC3(CCCN(C(=O)c4ccc(C#N)cc4)C3)C2=O)cc1 (configuration not stated)	.
Clc1ccc(Nc2cnc3ccc(-c4ccccc4)nn23)nc1	.
Cc1ccc(C)c(NC(=O)Nc2cc3c(cc2N2CCCCC2)n(C)c(=O)n3C)c1	10µM
COC(=O)[C@H](NC(=O)[C@@H]1C[C@@H](NC(=O)c2ccncc2)CCN1S(=O)(=O)c1ccc(OC)cc1)C(C)C	.
CCNC(=O)N1CCCC1C(=O)Nc1ccccc1-c1ccc(OC)cc1 (configuration not stated)	.
Cc1cccc(Cn2cccc2CNS(=O)(=O)c2ccc(Br)cc2)c1	.
COCc1cc(C)nc2sc(C(=O)Nc3ccc(OC(F)(F)F)cc3)c(N)c12	4µM
O=C(c1cccnc1)N1C[C@@H]2OCC(=O)N(CC3CC3)[C@@H]2C1	.
CN(C)CC1(O)CCC2(CCN(C(=O)CCc3nc4ccccc4[nH]3)CC2)CC1	.
N[C@H]1CCN2C(=O)c3cc(-c4ccccc4F)ccc3NC(=O)[C@H]12	.
CCC(C)S(=O)(=O)c1oc(-c2cccs2)nc1S(=O)(=O)c1ccccc1 (configuration not stated)	13µM
CN(C)c1ccc(CN2CCC3(C2)C(=O)Nc2ccccc23)cc1 (configuration not stated)	.
CCOC(=O)C(CC)n1nnc2sc(-c3ccccc3)cc2c1=O (configuration not stated)	.
O=C(Nc1ccc2oc(-c3cccc4c(Br)cccc34)nc2c1)c1cccc(Cl)c1	.
CCn1nnc2cc(C(=O)Nc3cccc(C(F)(F)F)c3)ccc21	.
CC(C)(C)c1ccc(C(=O)N2CCCC(c3nc4c(nnn4Cc4cccc(F)c4)c(=O)[nH]3)C2)cc1 (configuration not stated)	1.6µM
COc1ccccc1NC(=O)Nc1ccc(-c2nnc3n2CCCC3)cc1	4µM
CCN1CCC(N(Cc2ccc3c(c2)OCO3)C(=O)Nc2cccc(C)c2C)CC1	.
CCn1cc(C(=O)N2CCN(c3cc(C)ccc3C)CC2)c(=O)c2cc(S(=O)(=O)N3CCOCC3)ccc21	.
COCC(=O)N1CCC2(CC1)OC(=O)N(Cc1cccc(OC)c1)C2(C)c1cccnc1 (configuration not stated)	.
Cc1cc(C)c2sc(NC(=O)c3ccc(S(=O)(=O)N4CCOCC4)cc3)nc2c1	.
SMILES	Pf Dd2 growth
Nc1cccn2nc(-c3cccnc3)nc12	.
c1ccc(-c2ccc3ncc(Nc4cccnc4)n3n2)cc1	1.6µM
Cc1c(C(=O)NCCc2ccc(Cl)cc2)cccc1-n1cnc2cccnc21	.
COc1ccc2nc(CO[C@H]3CN(C4CCC4)C[C@H]3F)[nH]c2c1	.
CCCOc1ccc(C2C(=O)N(C3CCCCC3)CC(=O)N2C2CCCCC2)cc1OC (configuration not stated)	.
CS(=O)(=O)N1CCCCCNC(=O)CC1c1ccccc1 (configuration not stated)	.
CCN(CC)CCCNC(=O)Cn1ncc2c3ccccc3n(Cc3ccccc3)c2c1=O	.
CC(C)c1ccc(CC(=O)N2CCCc3ncc(C(=O)Nc4cccc(C(F)(F)F)c4)cc32)cc1	.
Cc1ccc(-n2nc3n(c2=O)CCN([S+](=O)([O-])c2cccc(C(F)(F)F)c2)C3)cc1	.
COc1ccc(Nc2cc(C(=O)NC3CCC(C)CC3)c3ccccc3n2)cc1OC (configuration not stated)	.
COCc1nc(-c2ccc(OC3CN(C(=O)c4cccc(OC)c4)C3)cc2)no1	.
COc1ccccc1NC(=O)NC1CC(=O)N(Cc2cccc(F)c2)C1 (configuration not stated)	.
COc1ccc(NC(=O)N2CCc3c(C(=O)N(C)C)cccc32)cc1	.
COc1cc(CN(C(=O)c2ccccc2)c2ccccn2)cc(OC)c1OC	.
CCCNC(=O)Cn1nc2n(c1=O)CCCCC2	.
COc1ccc(C)cc1NC(=O)C(NS(=O)(=O)c1cccc2nsnc12)c1ccccc1 (configuration not stated)	.
CC(C)c1ccccc1Oc1c(C(F)(F)F)oc2c(CN3CCN(C)CC3)c(O)ccc2c1=O	0.316µM
COc1cccc(CNC(=O)C2=C(C)C(=O)OC23CCCCCC3)c1	.
Cc1ccccc1OCc1nc(C2CN(C(=O)NC(C)C)C2)no1	.
c1ccc(Cn2cc(CN3CCCOCC3)c(-c3cc4ccccc4o3)n2)cc1	11µM
COc1ccc(Cn2c(=O)c3ccnn3c3ccc(C(=O)NCc4cccnc4)cc32)cc1	.
O=c1[nH]c(N2CCOCC2)nc2c1CCN(Cc1cc(F)cc(F)c1)CC2	.[5.79 µM]
CC1=C(C(=O)Nc2ccc(C)cc2C)C(c2ccc(C(C)C)cc2)n2nc(C(F)(F)F)nc2N1 (configuration not stated)	13µM
O=C(Cn1ncc2c3ccccc3n(Cc3ccccc3F)c2c1=O)NC1CCCCCC1	.
OC1CCOC2(CCN(Cc3ccncc3)CC2)C1 (configuration not stated)	.
SMILES	Pf Dd2 growth
COc1cccc(-c2nn(C)c3sc(C(=O)NCc4ccc(C)cc4)cc23)c1	.
COc1ccc(C(=O)Nc2cc(-c3nc4ncccc4o3)ccc2C)cc1Br	.
COc1ccc(C(CNC(=O)c2ccc(C)cc2)N2CCOCC2)cc1 (configuration not stated)	.
O=c1c2nc(-c3ccc(F)cc3)ccc2ncn1Cc1ccccn1	.
Cc1ccc(C2=NC3(CCN(C(=O)c4n[nH]c5c4CCCC5)CC3)ON2)cc1	.
CC(C)N1CCN(C(=O)c2csc(N3CCN(c4cccc(Cl)c4)CC3)n2)CC1	.
O=C(CCS(=O)(=O)c1cc(Br)cc2c1N(C(=O)C1CC1)CC2)N1CCN(c2ccc(F)cc2)CC1	7.9µM
Cc1ccc(CN2CCSc3ccc(C(=O)N4CCN(c5cccc(C)c5C)CC4)cc32)cc1	6.3µM
O=C(C1CCCCC1)N1CC2CC(C1)[C@H]1CCCC(=O)N1C2 (some centres not stated)	.
COc1cc(OC)cc(C(=O)N2CCCN(c3cc(-c4ccc(C)c(C)c4)[nH]n3)CC2)c1	11µM
O=C([C@@H]1C[C@H](Oc2ccccc2)CN1C(=O)COc1ccc(F)cc1)N1CCCC1	.
O=C(Nc1ccc(Br)cc1F)c1cc(S(=O)(=O)NC2CCCCC2)ccc1F	.
CCOc1ccc(NC(=O)CSC2=Nc3ccccc3C3=NC(CCC(=O)NCc4ccccc4)C(=O)N23)cc1 (configuration not stated)	.
O=C(CN1C(=O)NC2(CCS(=O)(=O)CC2)C1=O)Nc1ccc(F)cc1	.
CCc1ccccc1Nc1nn2c(=O)c3ccc(C(=O)NCc4cccs4)cc3nc2s1	14µM
O=C(O)c1ccc2c(c1)n(Cc1cccc(F)c1)c(=O)c1ccnn12	.
Cc1nc(-c2cccc(F)c2)sc1CCNC(=O)c1ccc(F)c(F)c1	.
O=C(c1ccc(F)cc1)N1CCC2(CC1)CN[S+](=O)([O-])c1cccnc1O2	.
COc1ccc(CNC(=O)c2cc(-c3ccc(Br)s3)nc3ccccc23)cc1	.[5.79 µM]
COc1ccc(OCC(=O)Nc2ccc3c(c2)nc(CCNC(=O)c2ccco2)n3C)cc1	.
CCc1ccc(NC(=O)CN(C)S(=O)(=O)c2ccc3c(c2)c(=O)n(C)c(=O)n3C)cc1	.
CCn1cc(S(=O)(=O)N2C[C@@H](C(N)=O)[C@H](c3nc(COC)no3)C2)cn1	.
Clc1ccc(-c2cnc([C@@H]3COCCN3C3CCC3)[nH]2)cc1	.
